This note sets out measurements from PubChem BioAssay.

Activity calls are given as the source filed them. The rule behind the calls is not given here.

In this test the target is Pantothenate synthetase (Mycobacterium tuberculosis (strain ATCC 25618 / H37Rv)) (UniProt P9WIL5). Briefly: Recombinant Mtb pantothenate synthetase (PanC) inhibitors, coupled enzyme, confirmatory (AID 375).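 Note: 0% = full reaction with vehicle and 100% = no enzyme background.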 As to conditions: coupled enzyme assay; at 10 µM, hits give high values.
Chain of Pantothenate synthetase (Mycobacterium tuberculosis (strain ATCC 25618 / H37Rv)) (P9WIL5 whole entry, looked up): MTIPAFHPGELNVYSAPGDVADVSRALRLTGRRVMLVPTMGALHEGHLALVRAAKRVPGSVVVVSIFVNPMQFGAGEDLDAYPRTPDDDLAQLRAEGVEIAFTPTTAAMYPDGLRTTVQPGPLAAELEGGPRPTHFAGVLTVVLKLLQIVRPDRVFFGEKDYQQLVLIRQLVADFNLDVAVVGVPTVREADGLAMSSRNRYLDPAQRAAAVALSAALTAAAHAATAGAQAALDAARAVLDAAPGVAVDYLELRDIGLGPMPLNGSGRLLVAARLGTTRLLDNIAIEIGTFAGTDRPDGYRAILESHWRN
Take `COc1ccccc1N1CC(O)=C(c2nc3ccccc3c(=O)[nH]2)C1=N`: the inhibition (commonly the change of the read-out against control, counted positive when it falls) is 13% (inactive).

As for `COc1ccc(CN(CC(=O)NCC2CCCO2)C(=O)CNS(=O)(=O)c2ccc(C)cc2)cc1` (stereo not given), the inhibition was 9% (inactive).

Turning to `O=C(CCSc1nnc(-c2ccncc2)o1)Nc1ccccc1`, the inhibition was 0% (inactive).

Regarding `CC1(C)C2CCC1(C)C(OC(=O)CSc1nc(N)cc(=O)[nH]1)C2` (stereo not given), the inhibition is 0% (inactive).

With `O=S(=O)(Nc1nc2ccccc2nc1NCc1ccco1)c1ccc(Cl)cc1`, the inhibition is 0% (inactive).

For `CNC(=O)OC(C)CNS(=O)(=O)c1ccc(C)cc1` (stereo not given), the inhibition is 0% (inactive).

With `CN(CCC#N)C(=O)COC(=O)c1ccc(Cl)c(S(N)(=O)=O)c1`, the inhibition is 0% (inactive).

Regarding `COc1ccc(N2CCN(CCCNC(=O)C3(S(=O)(=O)c4ccc(Cl)cc4)CC3)CC2)cc1`, the inhibition is 0% (inactive).

Turning to `O=C(c1cc(C2CC2)on1)N1CCN(C(c2ccccc2)c2ccccc2)CC1`, the inhibition is 0% (inactive).

Consider `CCOc1ccccc1C(=O)NCCC(=O)O`, for which the inhibition was 2% (inactive).

Take `COc1nc(C)ccc1-c1noc(-c2ccncc2)n1`: the inhibition was 2% (inactive).

Consider `CCn1c2ccccc2c2cc(NC(=O)CSc3nnc(C4CC4)n3Cc3ccco3)ccc21`, for which the inhibition is 1% (inactive).

For the molecule `Cn1c(=O)cc(OCCCC(=O)N2CCCCC2)c2ccccc21`, the inhibition is 0% (inactive).

For `CCOc1ccc2nc(Nc3nc4c(c(=O)[nH]3)CCC4)nc(C)c2c1`, the inhibition is 0% (inactive).

In the case of `c1c2c(cc3sc(N4CCCCC4)nc13)OCCO2`, the inhibition is 4% (inactive).

For `O=C(C1CCN(S(=O)(=O)c2cccnc2)CC1)N1CCN(c2ccc(Cl)cc2)CC1`, the inhibition is 0% (inactive).

Turning to `COc1ccc(-c2nnc3sc(C(C)N4C(=O)c5ccccc5C4=O)nn23)cc1` (stereo not given), the inhibition is 0% (inactive).

As to `CCOc1ccc2[nH]c(=O)c(C(c3nnnn3CC3CCCO3)N3CCc4ccccc4C3)cc2c1` (stereo not given), the inhibition is 0% (inactive).

As for `CO[C@H]1C[C@@H]2CC[C@@H](C)[C@@](O)(O2)C(=O)C(=O)N2CCCC[C@H]2C(=O)O[C@H]([C@H](C)C[C@@H]2CC[C@@H](O)[C@H](OC)C2)CC(=O)[C@H](C)C=C(C)[C@@H](O)[C@@H](OC)C(=O)[C@H](C)C[C@H](C)C=CC=CC=C1C`, the inhibition was 0% (inactive).

For the molecule `O=C(COC(=O)c1ccc(NS(=O)(=O)c2ccc3c(c2)OCCO3)cc1)NCC1CCCO1` (stereo not given), the inhibition was 2% (inactive).

On to `CCOc1ccc(-c2nc(C#N)c(N3CCCCCC3)o2)cc1`, for which the inhibition is 4% (inactive).

`CCC(Oc1ccccc1)C(=O)Nc1ccccc1OC` (stereo not given): the inhibition is 0% (inactive).

Consider `CCOc1ccc(S(=O)(=O)N(C)C)cc1-c1nc2c(C(C)(C)C)nn(C)c2c(=O)[nH]1`, for which the inhibition is 0% (inactive).

For `CCS(=O)(=O)c1nc2ccccc2n1Cc1ccccc1Cl`, the inhibition is 1% (inactive).

Turning to `CCCOc1ccc2nc(NC(=O)OC)[nH]c2c1`, the inhibition is 0% (inactive).

On to `Clc1ccc(C2=Nn3c(nnc3-c3n[nH]c4c3CCC4)SC2)cc1Cl`, for which the inhibition is 0% (inactive).

Take `Cc1cc(-c2ccccc2)nnc1NCCN1CCOCC1`: the inhibition was 0% (inactive).

On to `Cc1cccc(-c2cc3nc4c(c(N5CCOCC5)n3n2)CCCC4)c1`, for which the inhibition was 0% (inactive).

As for `CC1(C)CC(=O)c2cnc(NC(=O)CSc3nc4ccccc4o3)nc2C1`, the inhibition is 0% (inactive).

For the molecule `CCOC(=O)N1CCN(c2nc(-c3ccc(Cl)cc3)cs2)CC1`, the inhibition is 0% (inactive).

For `O=C1C2ON(c3ccccc3)C(c3cccnc3)C2C(=O)N1c1ccccc1` (stereo not given), the inhibition is 4% (inactive).

As to `CCOC(=O)CNc1ccc2c(c1)OCO2`, the inhibition was 0% (inactive).

On to `CCOC(=O)c1[nH]c(C)c(C(=O)Nc2cc(OC)ccc2OC)c1C`, for which the inhibition is 0% (inactive).

With `CCCC1Cc2c(sc3ncnc(N)c23)CO1` (stereo not given), the inhibition was 0% (inactive).

Take `O=c1[nH]c2cc3c(cc2cc1C(c1nnnn1C1CCCCC1)N1CCSCC1)OCCO3` (stereo not given): the inhibition was 4% (inactive).

Regarding `CCN(CC)C(=O)c1ccc(O)c(OC)c1`, the inhibition was 0% (inactive).

On to `CCc1nnc(NC(=O)c2ccc(S(=O)(=O)N(CC(C)C)CC(C)C)cc2)o1`, for which the inhibition is 0% (inactive).

`CCNc1nc(NCC)n2c(SCc3nc4ccccc4c(=O)[nH]3)nnc2n1`: the inhibition was 1% (inactive).

`COc1ccc(C(CNC(=O)c2ccc(OCC3CCCO3)cc2)N2CCOCC2)cc1` (stereo not given): the inhibition was 0% (inactive).

Take `Cc1nnc(SCc2cc(=O)[nH]c(N3CCCCC3)n2)s1`: the inhibition was 1% (inactive).
